Our source for the growth inhibition values is PubChem BioAssay (NCI).

About 79,000 compounds went through this panel and 15% of them were active in at least one assay; those are over-represented in the sample as a whole. Values without a mark were called inactive. Activity calls are given as the source filed them. No stated cut-off is given here; in the data, active means growth inhibition above about 70%; inactive means the rest.

Assay [1] in a line: NCI Yeast Anticancer Drug Screen. Data for the rad50 strain (AID 155).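 Further: 0% = growth of vehicle-only cultures of the same strain.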 Particulars: S. cerevisiae rad50 strain growth inhibition, active compounds read high. An outline of the steps: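 Relative growth inhibition (compound vs vehicle) was measured in yeast with a defined repair-gene alteration.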
The nature of assay [2]: NCI Yeast Anticancer Drug Screen. Data for the mec2-1 strain (AID 157). Particulars: S. cerevisiae mec2-1 strain, active compounds read high. The gist of the method:
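mec2-1 yeast strain, carrying an alteration in DNA damage repair or cell cycle control, was exposed to compounds; growth inhibition was measured relative to vehicle-treated controls.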

A short description of assay [3]: NCI Yeast Anticancer Drug Screen. Data for the sgs1 mgt1 strain (AID 161).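 Further: 0% = growth of cultures given vehicle only.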 Particulars: S. cerevisiae sgs1 mgt1 strain, active compounds read high. An outline of the steps:
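This yeast growth screen uses a strain with defined DNA-repair lesions; compound-treated growth is compared with vehicle-treated growth.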

The nature of assay [4]: NCI Yeast Anticancer Drug Screen. Data for the cln2 rad14 strain (AID 165).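 Further: 0% = growth equal to vehicle treated cultures.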 As to conditions: S. cerevisiae cln2 rad14 strain, active compounds read high. The gist of the method: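 Yeast carrying cln2 and rad14 alterations (cell cycle control and DNA damage repair) were exposed to compounds. Growth inhibition was measured against vehicle-treated controls.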
The nature of assay [5]: NCI Yeast Anticancer Drug Screen. Data for the bub3 strain (AID 167). As to conditions: S. cerevisiae bub3 mutant strain, active compounds read high. An outline of the steps:
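Screening used yeast with an engineered genetic alteration affecting cell cycle control. Compound-exposed cultures were compared with vehicle cultures, and reduced growth was taken as inhibition.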

Assay [6] can be described thus: NCI Yeast Anticancer Drug Screen. Data for the mlh1 rad18 strain (AID 175). Particulars: S. cerevisiae mlh1 rad18 strain growth inhibition, active compounds read high. An outline of the steps:
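Growth inhibition of the yeast strain was measured after compound exposure and expressed relative to vehicle-treated controls. The strain carries defined defects in DNA damage repair.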

[7] abbreviates: at 5.0 µM (retest, dose inferred, filed as 0.5).
[8] abbreviates: at 50.0 µM (retest, dose inferred, filed as 5.0).

Regarding `O=C1c2ccccc2C(=O)c2sccc21`, the growth inhibition in assay [1] (setting [7]) is -97%; in assay [1] (setting [8]), 91% (active); in assay [1] (at 50.0 µM), 95.8% (active); in assay [2] (setting [7]), -36%; in assay [2] (setting [8]) it was 51%; in assay [2] (at 50.0 µM), 84.8% (active). Besides, the growth inhibition in assay [3] (setting [7]) is -43%; in assay [3] (setting [8]), 62%; in assay [3] (at 50.0 µM), 93.8% (active); in assay [4] (setting [7]), -56%; in assay [4] (setting [8]) it was 32%; in assay [4] (at 50.0 µM) it was 56.3%. For the same compound, the growth inhibition in assay [5] (setting [7]) was -36%; in assay [5] (setting [8]) it was 90% (active); in assay [5] (at 50.0 µM), 90.5% (active); in assay [6] (setting [7]), -75%; in assay [6] (setting [8]), 92% (active); in assay [6] (at 50.0 µM), 93.9% (active).
Consider `CS/C(N)=N/NC(=O)CCC(=O)Nc1cc(Cl)c(Cl)cc1Cl`, for which the growth inhibition was 3% in assay [1] (setting [7]); 16% in assay [1] (setting [8]); 24.7% in assay [1] (at 50.0 µM); 9% in assay [2] (setting [7]); -2% in assay [2] (setting [8]); 3% in assay [2] (at 50.0 µM). Further, the growth inhibition in assay [3] (setting [7]) was 6%; in assay [3] (setting [8]) it was 16%; in assay [3] (at 50.0 µM) it was -10.2%; in assay [4] (setting [7]), 13%; in assay [4] (setting [8]), 13%; in assay [4] (at 50.0 µM), 15%. The growth inhibition was 4% in assay [5] (setting [7]); 4% in assay [5] (setting [8]); -0.85% in assay [5] (at 50.0 µM); 5% in assay [6] (setting [7]); 3% in assay [6] (setting [8]); 19.5% in assay [6] (at 50.0 µM).
With `CCCCCCC(C)c1ccccc1O` (stereo not given) (tested in a mixture with another compound), the growth inhibition was 25% in assay [1] (setting [7]); 96% (active) in assay [1] (setting [8]); 92.2% (active) in assay [1] (at 50.0 µM); 24% in assay [2] (setting [7]); 100% (active) in assay [2] (setting [8]); 94% (active) in assay [2] (at 50.0 µM). Also, the growth inhibition is 25% in assay [3] (setting [7]); 100% (active) in assay [3] (setting [8]); 94% (active) in assay [3] (at 50.0 µM); 25% in assay [4] (setting [7]); 100% (active) in assay [4] (setting [8]); 93.6% (active) in assay [4] (at 50.0 µM). The growth inhibition in assay [5] (setting [7]) was 37%; in assay [5] (setting [8]), 99% (active); in assay [5] (at 50.0 µM), 93% (active); in assay [6] (setting [7]), 38%; in assay [6] (setting [8]) it was 99% (active); in assay [6] (at 50.0 µM), 92.2% (active).
Take `O=C1NC(=O)N(c2ccc(Cl)c(Cl)c2)C1=O`: the growth inhibition in assay [1] (setting [7]) is -1%; in assay [1] (setting [8]), 8%; in assay [1] (at 50.0 µM) it was 71.2% (active); in assay [2] (setting [7]) it was 1%; in assay [2] (setting [8]) it was 8%; in assay [2] (at 50.0 µM), 36.5%. In addition, the growth inhibition in assay [3] (setting [7]) was 0%; in assay [3] (setting [8]), 7%; in assay [3] (at 50.0 µM) it was 41.5%; in assay [4] (setting [7]), -4%; in assay [4] (setting [8]), 5%; in assay [4] (at 50.0 µM) it was 24.8%. In addition, the growth inhibition is -5% in assay [5] (setting [7]); -1% in assay [5] (setting [8]); 44.5% in assay [5] (at 50.0 µM); -4% in assay [6] (setting [7]); 4% in assay [6] (setting [8]); 27.9% in assay [6] (at 50.0 µM).
On to `c1ccc(C[n+]2cccc(-c3cc4ccccc4[nH]3)c2)cc1`, for which the growth inhibition in assay [1] (setting [7]) was 12%; in assay [1] (setting [8]), 14%; in assay [1] (at 50.0 µM), -21.7%; in assay [2] (setting [7]), 0%; in assay [2] (setting [8]) it was -42%; in assay [2] (at 50.0 µM), -24.6%. Also, the growth inhibition in assay [3] (setting [7]) was -9%; in assay [3] (setting [8]), 17%; in assay [3] (at 50.0 µM), -45.2%; in assay [4] (setting [7]) it was -46%; in assay [4] (setting [8]), -23%; in assay [4] (at 50.0 µM) it was 77.3% (active). Besides, the growth inhibition in assay [5] (setting [7]) is -17%; in assay [5] (setting [8]) it was -9%; in assay [5] (at 50.0 µM) it was -43.5%; in assay [6] (setting [7]), -1%; in assay [6] (setting [8]) it was 13%; in assay [6] (at 50.0 µM), -3.55%.
As to `CS(=O)(=O)c1snc(N)c1C#N`, the growth inhibition in assay [1] (setting [7]) was 11%; in assay [1] (setting [8]) it was 73% (active); in assay [1] (at 50.0 µM), 40.9%; in assay [2] (setting [7]), 23%; in assay [2] (setting [8]), 85% (active); in assay [2] (at 50.0 µM), 47.5%. Further, the growth inhibition in assay [3] (setting [7]) was 17%; in assay [3] (setting [8]), 80% (active); in assay [3] (at 50.0 µM) it was 50.6%; in assay [4] (setting [7]), 6%; in assay [4] (setting [8]) it was 61%; in assay [4] (at 50.0 µM), -10.1%. The growth inhibition in assay [5] (setting [7]) is 29%; in assay [5] (setting [8]) it was 89% (active); in assay [5] (at 50.0 µM), -9.75%; in assay [6] (setting [7]) it was 18%; in assay [6] (setting [8]), 85% (active); in assay [6] (at 50.0 µM), 68.4%.
Turning to `O=C1NN(C2=NNC3(C(=O)N2)c2ccccc2-c2ccccc23)C(c2ccccc2)=N/C1=C/c1ccc(O)cc1`, the growth inhibition is 1% in assay [1] (setting [7]); -14% in assay [1] (setting [8]); 21.4% in assay [1] (at 50.0 µM); -14% in assay [2] (setting [7]); 9% in assay [2] (setting [8]); 50% in assay [2] (at 50.0 µM). Moreover, the growth inhibition in assay [3] (setting [7]) was -9%; in assay [3] (setting [8]) it was 23%; in assay [3] (at 50.0 µM), 65%; in assay [4] (setting [7]), -6%; in assay [4] (setting [8]), 21%; in assay [4] (at 50.0 µM), 7%. For the same compound, the growth inhibition in assay [5] (setting [7]) is -14%; in assay [5] (setting [8]), 9%; in assay [5] (at 50.0 µM) it was 81.5% (active); in assay [6] (setting [7]), -43%; in assay [6] (setting [8]), 28%; in assay [6] (at 50.0 µM) it was 83.2% (active).
For `O=C(CC(=O)c1ccccc1)CC1(O)CCCCC1`, the growth inhibition in assay [1] (setting [7]) is 22%; in assay [1] (setting [8]) it was 42%; in assay [1] (at 50.0 µM), 61.1%; in assay [2] (setting [7]), 2%; in assay [2] (setting [8]), 16%; in assay [2] (at 50.0 µM), 78.9% (active). In addition, the growth inhibition was 4% in assay [3] (setting [7]); 34% in assay [3] (setting [8]); 79.9% (active) in assay [3] (at 50.0 µM); -9% in assay [4] (setting [7]); 14% in assay [4] (setting [8]); 50.4% in assay [4] (at 50.0 µM). The growth inhibition in assay [5] (setting [7]) is 15%; in assay [5] (setting [8]) it was 86% (active); in assay [5] (at 50.0 µM), 96% (active); in assay [6] (setting [7]), 6%; in assay [6] (setting [8]) it was 29%; in assay [6] (at 50.0 µM), 89.1% (active).
Regarding `CCCCN(CCCC)Cc1cc(Nc2c3ccc(Cl)cc3nc3ccc(OC)cc23)ccc1O`, the growth inhibition in assay [1] (setting [7]) was 4%; in assay [1] (setting [8]), 91% (active); in assay [1] (at 50.0 µM), 79.2% (active); in assay [2] (setting [7]), 10%; in assay [2] (setting [8]), 56%; in assay [2] (at 50.0 µM), 86.7% (active). The growth inhibition is -19% in assay [3] (setting [7]); 95% (active) in assay [3] (setting [8]); 75.4% (active) in assay [3] (at 50.0 µM); -4% in assay [4] (setting [7]); 23% in assay [4] (setting [8]); 89.5% (active) in assay [4] (at 50.0 µM). Besides, the growth inhibition in assay [5] (setting [7]) was -3%; in assay [5] (setting [8]), 36%; in assay [5] (at 50.0 µM), 58.4%; in assay [6] (setting [7]) it was 7%; in assay [6] (setting [8]) it was 79% (active); in assay [6] (at 50.0 µM), 98.1% (active).
As for `CCCCCCC(C)OC(=O)/C=C/c1ccccc1` (stereo not given), the growth inhibition in assay [1] (setting [7]) was 4%; in assay [1] (setting [8]), 4%; in assay [1] (at 50.0 µM), 33.5%; in assay [2] (setting [7]), -2%; in assay [2] (setting [8]) it was 1%; in assay [2] (at 50.0 µM) it was 14.2%. Also, the growth inhibition was 5% in assay [3] (setting [7]); 10% in assay [3] (setting [8]); 11.9% in assay [3] (at 50.0 µM); 0% in assay [4] (setting [7]); 1% in assay [4] (setting [8]); 39.4% in assay [4] (at 50.0 µM). Also, the growth inhibition was 2% in assay [5] (setting [7]); 13% in assay [5] (setting [8]); 17.5% in assay [5] (at 50.0 µM); 19% in assay [6] (setting [7]); -6% in assay [6] (setting [8]); 26.9% in assay [6] (at 50.0 µM).
